We go through 35 molecules from the supplement of paper PMC8699584.

Where “and” joins values, the source holds several entries; their conditions need not be identical. Identical values can stand only once. ± gives the standard deviation of the averaged measurements.

For one experiment, the system named is Molm13. Briefly: cell viability relative to DMSO control (bortezomib = 0%); higher = less growth inhibition. To be noted: 10 nM; 72 h. The procedure, abridged: (§1)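 In duplicate runs, a library of 679 approved and investigational compounds in 384-well plates received acute myeloid leukemia cells at 1000 cells per well in 50 µL, with each compound at a single 10 nM dose for 72 h. CellTiter-Glo luminescence, read on an EnVision reader, served as the viability measure. Each plate was normalized by linear regression between DMSO-treated cells (100%) and positive-control-treated cells (0%).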

The subject of a further experiment is Mv4-11. The description is as above. To be noted: 10 nM; 72 h. The procedure, abridged: as §1

Regarding `C[C@H]1[C@H](C)CC[C@]2(C(=O)O[C@@H]3O[C@H](CO[C@@H]4O[C@H](CO)[C@@H](O[C@@H]5O[C@H](C)[C@H](O)[C@@H](O)[C@H]5O)[C@H](O)[C@H]4O)[C@@H](O)[C@H](O)[C@H]3O)CC[C@]3(C)C(=CC[C@@H]4[C@@]5(C)C[C@@H](O)[C@H](O)[C@@](C)(CO)[C@@H]5CC[C@]43C)[C@H]12` [Asiaticoside], the cell viability in the experiment on Molm13 was 108 ± 13%; in the experiment with Mv4-11 it was 114 ± 2.9%.

As to `O=C(O)CN1C(=O)c2c(I)c(I)c(I)c(I)c2C1=O`, the cell viability in the experiment with Molm13 came out at 126 ± 38%; with Mv4-11, 107 ± 3.2%.

`Cc1c(C)c2c(c(C)c1O)CC[C@@](C)(CCC[C@H](C)CCC[C@H](C)CCCC(C)C)O2` [Vitamin E]: the results for the cell viability with Molm13 and in the experiment on Mv4-11 were 93.3 ± 1.1% and 107 ± 16%, respectively.

Turning to `CC(C)(C)c1nc2c3cc[nH]c(=O)c3c3cc(F)ccc3c2[nH]1` [Pyridone 6], the cell viability in the experiment with Molm13 came to 99.5 ± 18%; in the experiment with Mv4-11 it was 106 ± 7%.

`O=C1NC(=O)/C(=C/c2ccc3nccnc3c2)S1`: the cell viability with Molm13 was 102 ± 17%; in the experiment with Mv4-11, 113 ± 4.8%.

`Nc1nc(OCC2CCCCC2)c2[nH]cnc2n1`: the cell viability with Molm13 worked out at 90.5 ± 11%; with Mv4-11, 105.62 ± 0.08%.

For `COc1ccc(-n2c(SCC#N)nc3sc4c(c3c2=O)CCCC4)cc1` [Necrostatin-5], the cell viability is 102 ± 3.9% in the experiment on Molm13 and 103 ± 3% in the experiment on Mv4-11.

Take `COc1cc2ncnc(Sc3nnc(C)s3)c2cc1OC`: the cell viability stood at 127 ± 30% with Molm13 and 115 ± 14% in the experiment with Mv4-11.

For `N#Cc1c(Oc2ccc(F)c(NC(=O)Cc3cccc(C(F)(F)F)c3)c2)ccc2nc(NC(=O)C3CC3)sc12`, the cell viability in the experiment with Molm13 worked out at 105 ± 12%; in the experiment on Mv4-11 it was 114 ± 6.7%.

As to `CNC(=O)c1ccc(-c2cnc3ncc(Cc4ccc5ncccc5c4)n3n2)cc1F`, the cell viability with Molm13 was determined as 109 ± 3.6%; with Mv4-11 it was 108 ± 6.8%.

On to `Cc1nc2ccc(-n3ncc(C(=O)c4cc5ccccc5[nH]4)c3N)cc2[nH]1`, for which the cell viability turned out to be 114 ± 3.2% in the experiment with Molm13 and 110 ± 12% in the experiment on Mv4-11.

As for `CCS(=O)(=O)N1CC(CC#N)(n2cc(-c3ncnc4[nH]ccc34)cn2)C1`, the figures for the cell viability in the experiment on Molm13 and in the experiment on Mv4-11 were 122 ± 31% and 105 ± 8.7%, respectively.

Take `Cc1cc(Nc2cc(N3CCN(C)CC3)nc(/C=C/c3ccccc3)n2)n[nH]1`: the cell viability in the experiment with Molm13 amounted to 89.6 ± 1.1%; in the experiment on Mv4-11 it was 105 ± 9.9%.

Turning to `CC(=O)O[C@H]1C(=O)[C@@]2(C)[C@H]([C@H](OC(=O)c3ccccc3)[C@]3(O)C[C@H](OC(=O)[C@H](O)[C@@H](NC(=O)c4ccccc4)c4ccccc4)C(C)=C1C3(C)C)[C@]1(OC(C)=O)CO[C@@H]1C[C@@H]2O` [Paclitaxel], the cell viability was -2.33 ± 4.8% with Molm13 and -3.89 ± 0.25% with Mv4-11.

In the case of `Cc1ccc(C(=O)N(CCCN)[C@@H](c2oc3cc(Cl)ccc3c(=O)c2Cc2ccccc2)C(C)C)cc1`, the cell viability is 2.68 ± 8.6% in the experiment with Molm13 and -0.7 ± 5.9% in the experiment with Mv4-11.

`Cn1cc(C2=C(c3ccc(Cl)cc3Cl)C(=O)NC2=O)c2ccccc21`: the cell viability in the experiment on Molm13 is 96.9% and 84.3%; in the experiment on Mv4-11 it was 106% and 108%.

As to `CCOc1cc2ncc(C#N)c(Nc3ccc(F)c(Cl)c3)c2cc1NC(=O)/C=C/CN(C)C` [Pelitinib (EKB-569)], the cell viability with Molm13 was 104 ± 12%; with Mv4-11, 104 ± 3.4%.

`Nc1nccc(Oc2ccc3c(C(=O)Nc4cccc(C(F)(F)F)c4)cccc3c2)n1`: the figures for the cell viability in the experiment on Molm13 and with Mv4-11 were 94.7 ± 6.4% and 117 ± 8.5%, respectively.

Take `O=c1c(O)c(-c2cc(O)c(O)c(O)c2)oc2cc(O)cc(O)c12` [Myricetin]: the cell viability in the experiment with Molm13 stood at 106 ± 20%; in the experiment on Mv4-11, 114 ± 17%.

For the molecule `CONC(=O)c1ccccc1Nc1cc(Nc2cc(C)nn2C(C)C)ncc1Cl`, the cell viability in the experiment with Molm13 was determined as 105 ± 9.6%; with Mv4-11, 105 ± 1.3%.

`CS(=O)(=O)c1ccc(-c2nc(-c3ccc(F)cc3)c(-c3ccncc3)[nH]2)cc1`: the cell viability was 108 ± 14% in the experiment with Molm13 and 100.3 ± 0.91% in the experiment on Mv4-11.

Regarding `Cc1ncc(CO)c(CO)c1O` [Pyridoxine], the cell viability in the experiment on Molm13 came out at 95.3 ± 26%; with Mv4-11, 114 ± 20%.

For the molecule `CS(=O)(=O)N1CCN(Cc2cc3nc(-c4cccc5[nH]ncc45)nc(N4CCOCC4)c3s2)CC1`, the figures for the cell viability in the experiment with Molm13 and in the experiment with Mv4-11 were 89.9 ± 12% and 106.7 ± 0.54%, respectively.

Turning to `Cc1cc2c(F)c(Oc3ncnn4cc(OC[C@@H](C)OC(=O)[C@H](C)N)c(C)c34)ccc2[nH]1`, the cell viability with Molm13 is 101 ± 38%; with Mv4-11, 106 ± 5.3%.

Turning to `CCOc1cc(C(=O)N2CCC(N3CCN(C)CC3)CC2)ccc1Nc1ncc2c(n1)N(C1CCCC1)c1ccccc1C(=O)N2C`, the cell viability is 111 ± 7.2% in the experiment on Molm13 and 96.1 ± 19% with Mv4-11.

Regarding `COc1cc(N2CCN(C)CC2)ccc1Nc1nccc(-c2cn(C)c3cnccc23)n1`, the cell viability with Molm13 is 118 ± 3.1%; with Mv4-11, 117 ± 7%.

Turning to `Cc1cc(Nc2ncnc3ccc(NC4=NC(C)(C)CO4)cc23)ccc1Oc1ccn2ncnc2c1` [Irbinitinib(ARRY-380; ONT-380)], the cell viability with Molm13 worked out at 103 ± 17%; in the experiment with Mv4-11, 112 ± 8.3%.

Regarding `N#C/C(=C\c1ccc(O)c(O)c1)C(=O)NCc1ccccc1`, the values for the cell viability in the experiment with Molm13 and in the experiment with Mv4-11 were 96.4 ± 11% and 100.7 ± 0.73%, respectively.

In the case of `COc1cc(N2CCOCC2)ccc1Nc1ncc(Cl)c(Nc2ccccc2NS(C)(=O)=O)n1`, the figures for the cell viability in the experiment with Molm13 and in the experiment with Mv4-11 were 108 ± 10% and 111 ± 24%, respectively.

As to `CC(C)(C)[Si](C)(C)Oc1ccc2oc(=O)c3c(c2c1)CCCN3`, the cell viability was 108 ± 12% in the experiment on Molm13 and 108 ± 14% in the experiment on Mv4-11.

With `Cc1nc(NC(=O)N2CCC[C@@H]2C(N)=O)sc1-c1ccnc(C(C)(C)C(F)(F)F)c1` [BYL-719(Alpelisib)], the cell viability with Molm13 came out at 113 ± 6.5%; in the experiment with Mv4-11 it was 102 ± 15%.

As for `Cc1nc(Nc2ncc(C(=O)Nc3c(C)cccc3Cl)s2)cc(N2CCN(CCO)CC2)n1` [Dasatinib monohydrate], the cell viability in the experiment on Molm13 was determined as 80.8 ± 25%; with Mv4-11 it was 106 ± 9.4%.

For the molecule `Cc1ccc(C(=O)Nc2ccc(CN3CCN(C)CC3)c(C(F)(F)F)c2)cc1C#Cc1cnc2[nH]ncc2c1`, the cell viability is -13.5 ± 5.7% with Molm13 and -14.8 ± 0.36% in the experiment with Mv4-11.

Consider `NC(=O)Nc1cc(-c2ccc(CN3CCOCC3)cc2)sc1C(N)=O`, for which the results for the cell viability in the experiment on Molm13 and in the experiment on Mv4-11 were 108 ± 30% and 113 ± 6.3%, respectively.

As to `Cn1cc(C2=C(c3cn(CCCSC(=N)N)c4ccccc34)C(=O)NC2=O)c2ccccc21` [Bisindolylmaleimide IX (mesylate)], the cell viability with Molm13 worked out at 99.3 ± 4.7%; in the experiment on Mv4-11, 104 ± 12%.

Broadly, the cell viability is a read-out of living cells in per cent, often relative to untreated cells.
